In PubChem BioAssay (NCATS):
Several values for one entry are separate records, joined by “and”; a condition that tells them apart may be missing. Equal entries are not always repeated. Unmarked numbers belong to inactive results. Calls come from the whole dose curve; as a rule, active = well fitted activation curve with a large enough effect; inconclusive = small, poorly fitted or top-dose-only effect; inactive = flat fitted curve, though single readings scatter.

Target: Peroxisome proliferator-activated receptor alpha (Homo sapiens) (UniProt Q07869)
Test: qHTS assay for small molecule agonists of the peroxisome proliferator-activated receptor alpha (PPARalpha) signaling pathway (AID 651778); note: % of control where 0% means no effect
Conditions: PathHunter PPARalpha complementation, chemiluminescence, 6 h; hits give high values
Text: National Center for Advancing Translational Sciences [NCATS]
NIH Chemical Genomics Center [NCGC]
U.S. Environmental Protection Agency [EPA]
National Institutes of Environmental Health Sciences [NIEHS]
National Toxicology Program [NTP]
The Peroxisome proliferator-activated receptors (PPARs) are lipid-activated transcription factors of the nuclear receptor superfamily with three distinct subtypes (alpha, garmma and beta/delta). All these subtypes heterodimerize with retinoid X receptor and have different physiological functions. PPARalpha is highly expressed in tissues with high rates of mitochondrial fatty acid oxidation, such as liver, heart, muscle, kidney and cells of the arterial wall. PPARalpha is a major regulator of lipid metabolism and energy homeostasis.
A cell based assay was used to identify activators of PPARalpha. The assay detects binding of a ligand to PPARalpha leading to its activation, translocation and complementation thus forming a functional enzyme capable of hydrolyzing the substrate molecule and generating chemiluminescent signal.
2,000 cells in 6 uL/well were dispensed into white wall/solid bottom 1536-well plates using a Multidrop Combi (Thermo Scientific) dispenser. After incubation 37 C and 5% CO2 overnight, 23 nL compound or DMSO only were transferred by a pin tool. The plates were incubated for 6 hr at 37 C and 5% CO2. 3 ul PathHunter detection reagent (Discoverx) was then added to each well and following 60 min incubation at room temperature, chemiluminescence was quantified on a ViewLux CCD-based plate reader.

Peroxisome proliferator-activated receptor alpha (Homo sapiens), sequence (Q07869 whole entry, looked up): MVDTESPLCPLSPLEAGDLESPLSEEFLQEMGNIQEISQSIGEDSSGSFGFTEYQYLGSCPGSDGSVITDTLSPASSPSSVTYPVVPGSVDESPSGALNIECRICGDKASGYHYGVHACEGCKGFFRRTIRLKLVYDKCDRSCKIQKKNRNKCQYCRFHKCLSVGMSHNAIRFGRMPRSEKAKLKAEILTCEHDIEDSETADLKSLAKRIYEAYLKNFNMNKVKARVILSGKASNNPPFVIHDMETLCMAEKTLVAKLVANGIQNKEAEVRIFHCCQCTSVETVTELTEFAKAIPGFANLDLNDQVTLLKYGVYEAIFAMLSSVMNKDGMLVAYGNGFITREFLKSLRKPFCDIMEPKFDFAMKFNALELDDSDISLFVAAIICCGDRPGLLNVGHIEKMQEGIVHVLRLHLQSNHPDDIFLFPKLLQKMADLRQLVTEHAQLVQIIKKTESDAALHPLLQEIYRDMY

SMILES | max response
Clc1ccccn1 | -1.35%
Cc1cc(C)cc(N)c1 | -1.33%
c1ccc2c(c1)Oc1ccccc1S2 | -0.0488%
COc1ccccc1[N+](=O)[O-] | -1.42% and -1.21%
CC(=O)OC(C)=O | -5.07%
Cc1ccc(Br)cc1 | -0.752%
Cc1cc(C)cc([N+](=O)[O-])c1 | -0.421%
Nc1nc(CC(=O)O)cs1 | 1.57%
C1CCOC1 | -1.78%
CCCCCNCCCCC | -4.45% and 0.112%
O=C1OC(=O)c2cc([N+](=O)[O-])ccc21 | -4.48%
c1ccsc1 | -6.32%
CN(C)CCCCl | -1.33%
CC1=C(/C=C/C(C)=C/C=C/C(C)=C\C=O)C(C)(C)CCC1 | 1.33%
CC(=O)Nc1ccc(N)cc1 | 0.154%
ICCc1ccccc1 | -1.29%
CC(C=O)Cc1ccc(C(C)(C)C)cc1 (stereo not given) | -2% and -1.24%
CC(=O)c1nccs1 | -1.62%
CCCCCCCN | -4.9%
c1ccc(Nc2ccccc2)cc1 | -3.04% and -2.25%

SMILES | max response
O=Cc1ccccc1Cl | -3.69%
CCCCCCO | 6.04%
CSCCC=O | 13.7%
CCCCC(CC)CNCC(CC)CCCC (stereo not given) | -0.499%
CC(O)CC(C)O (stereo not given) | -0.949%
Fc1ccccc1 | 1.57%
BrC(Br)C(Br)Br | 6.41%
Cc1cc([N+](=O)[O-])ccc1N | -7.44%
O=C(O)/C=C/C(=O)O | -1.33%
CC(C)(O)CCC(C)(C)O | -3.81%
CC(C)C(C)C | -4.01%
O=C(O)CNC(=O)c1ccc(CO)o1 | -5.12%
O=[N+]([O-])c1ccc(Cl)cc1Cl | -1.04%
CCCCC(CC)COC(=O)CCCCC(=O)OCC(CC)CCCC (stereo not given) | -4.18% and -1.05%
CCCCCO | -2.11%
CCc1ccccc1O | -2.08%
C=Cc1ccc(C=C)cc1 | -4.42%
CC(N)CN (stereo not given) | -3.51%
CC(C)Cc1nccs1 | -1.04%
CCCOCC(C)OCC(C)O (stereo not given) | -1.53%
